Most compounds without a hit are left out; they make up all but 12% or so of the library.
FMDV inh – High Throughput Screening for Foot and Mouth Disease Virus Antivirals. FMDV antiviral cell-based qHTS. Potency, µM (doses to about 57.9 µM), hits mostly inhibitors. hit rate 1.2% among 410,000. AID 1159524, 2015; calls by dose curve; tested in HEK293T cells; further: read-out not given here; nearly all actives have a fitted effect of over 45% in size
Cycloheximide cs – Cycloheximide Counterscreen for Small Molecule Inhibitors of Shiga Toxin. cell reporter, cycloheximide protein synthesis inhibition counterscreen. max response, %. hit rate 12% among 300,000; in the data active means max response mostly above about 13%, no sharp cut-off; inactive means mostly below about 14%; further: read at 38.3 µM for the half of the compounds with a filed dose
Shiga inhibitor – A qHTS for Small Molecule Inhibitors of Shiga Toxin; Vero cells, Shiga toxin protein synthesis inhibition reporter; hit rate 9.2% among 290,000; AID 2315, 2010; inhibition, % at 38.7 µM; in the data active means inhibition mostly above about 28%, no sharp cut-off; inactive means mostly below about 43%
Sm TGR inh – qHTS Assay for the Inhibitors of Schistosoma Mansoni Peroxiredoxins | purified TGR, DTNB reduction, TNB absorbance 405 nm | Potency, µM (titrated, usually from 114 µM), actives largely listed as inhibitors | hit rate 3% among 360,000 | AID 485364, 2010; active means well fitted inhibition curve with a large enough effect; inconclusive means small, poorly fitted or top-dose-only effect; inactive means no such curve, though single readings can be large or run the other way; further: nearly all actives have a fitted effect of over 60% in size
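First, TGR (20 nM dispensed) and NADPH were mixed with compound. Second, a 15 min room-temperature incubation followed. Third, further NADPH and then DTNB were added to start the reaction. Finally, TNB absorbance was monitored kinetically.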
Large screens that a line does not name were inactive.

O=C1c2ccccc2-c2c1cccc2C(=O)N1CCN(C(=O)c2ccco2)CC1	Sm TGR inh 20µM
Cc1[nH]nc2c1C(c1cn[nH]c1-c1ccc(F)cc1)C(C#N)=C(N)O2 (stereo not given)	FMDV inh 22.4µM
COc1ccc(NC(=O)c2scc(S(=O)(=O)C(C)C)c2N)cc1	Cycloheximide cs 35, Shiga inhibitor 75
COC(=O)c1ccc(-n2c(C)cc(C(=O)COC(=O)CNS(=O)(=O)c3ccc(C)cc3)c2C)cc1	none
CC1CCN(c2ccc(-c3cccc(NS(=O)(=O)c4cccs4)c3)nn2)CC1	FMDV inh inconclusive (no result: Cycloheximide cs, Shiga inhibitor)
CCC(=O)Oc1oc(-c2ccccc2)nc1C=Nc1ccccc1OC	none
COc1ccccc1CN(C)CC(=O)Nc1ccccc1-c1ccccc1	FMDV inh inconclusive, Cycloheximide cs 15
Cc1ccc2oc(C(=O)N(C)Cc3ccc(C)o3)c(C)c2c1	Cycloheximide cs 27, Shiga inhibitor 52, Sm TGR inh 2.2µM
CC1CN(C(=O)CSc2cn(CC(=O)N3CCOCC3)c3ccccc23)CC(C)O1 (stereo not given)	none
CCC(NC(=O)CCc1nnc(-c2cc(C)on2)o1)C12CC3CC(CC(C3)C1)C2 (stereo not given)	Cycloheximide cs 18
Cc1cccc(C(=O)OCCN2CCOCC2)c1	Cycloheximide cs 26, Shiga inhibitor 41
CCN(c1ccccc1)c1ncnc2c1cnn2-c1ccc(OC)cc1	none (no result: Cycloheximide cs, Shiga inhibitor)
Cc1ccsc1/C=N/N1CCN(c2ccccn2)CC1	Cycloheximide cs 31, Shiga inhibitor 55
N#CC1(C#N)COC23CCCCC2C1(C#N)C(=N)O3 (stereo not given)	Sm TGR inh 56µM
CCN(CC)CCN(C(=O)c1ccco1)c1nc2ccc(F)cc2s1	none (no result: Cycloheximide cs, Shiga inhibitor)
C=CCOc1ccc(/C=N/O)cc1Cl	Cycloheximide cs 20, Shiga inhibitor 50
CCOc1ccc(CCNC(=O)c2c3c(nc4ccccc24)C(=O)N(C2CCCCC2)C3)cc1	none (no result: Cycloheximide cs, Shiga inhibitor)
Cc1ccc(CNC(=O)C2CCN(S(=O)(=O)c3cccs3)CC2)o1	Sm TGR inh 5.6µM
CC1(C)C2CCC(C2)C1(C)NC(=O)CNCc1cccs1 (stereo not given)	none
O=C(Nc1cccc(Cl)c1)Nc1ccc2c(c1)OCO2	Cycloheximide cs 48, Shiga inhibitor 73
CCOC(=O)N/N=C/c1ccc(F)cc1F	Cycloheximide cs 30.4, Shiga inhibitor 57.2
Cc1cc(C)nc(SCC(=O)c2ccc(F)cc2)n1	Cycloheximide cs 17, Shiga inhibitor 31
O=C(N/N=C\c1ccccc1OCc1ccccc1)c1ccco1	Cycloheximide cs 32, Shiga inhibitor 40
CC(C)N1C(=S)N(Cc2ccco2)C(=O)C1CC(=O)Nc1ccccc1 (stereo not given)	Sm TGR inh 40µM
CCc1ccccc1NC(=O)Cc1c(C(=O)O)[nH]c2ccc(Cl)cc12	none (no result: Cycloheximide cs, Shiga inhibitor)
CCOc1ccc(-c2cc(CCCC(=O)NCCc3ccc(SC)cc3)no2)cc1	none (no result: Cycloheximide cs, Shiga inhibitor)
Nc1c(C(=O)NCc2ccco2)nnn1-c1ccccc1	Cycloheximide cs 41.9, Shiga inhibitor 71.4
COc1ccccc1NS(=O)(=O)c1cccc(C(=O)OCc2nc3ccccc3s2)c1	Cycloheximide cs 49, Shiga inhibitor 76
CCC(C)c1ccc(OCC(=O)Nc2ccc(-c3nc4ncccc4o3)cc2)cc1 (stereo not given)	none (no result: Cycloheximide cs, Shiga inhibitor)
COc1cccc(-n2c(=O)c3sc4ccccc4c3n(CC(=O)Nc3ccc(F)cc3F)c2=O)c1	none (no result: Cycloheximide cs, Shiga inhibitor)
O=C(Nc1nc2n(n1)C(c1ccccc1)C=C(c1ccccc1)N2)c1ccc(Cl)c([N+](=O)[O-])c1 (stereo not given)	none (no result: Cycloheximide cs, Shiga inhibitor)
COc1cccc(NC(=O)C(=O)NCC(c2ccc3c(c2)OCO3)N2CCOCC2)c1 (stereo not given)	none (no result: Cycloheximide cs, Shiga inhibitor)
COc1cc(C(=O)NC2CCN(CC(=O)NC3CCCCC3C)CC2)cc(OC)c1OC (stereo not given)	none
O=C(NCCSc1c[nH]c2ccccc12)c1ccc(Cl)cc1	none (no result: Cycloheximide cs, Shiga inhibitor)
COc1ccc(-n2ccnc(NCCc3ccc(S(N)(=O)=O)cc3)c2=O)cc1Cl	none (no result: Cycloheximide cs, Shiga inhibitor)
Cn1c(=O)c2c(SCC(=O)N3CCCc4ccccc43)nc(CC(C)(C)C)nc2n(C)c1=O	FMDV inh 22µM
COc1ccc(NC(=O)CSc2nc3ccccc3n2CC(=O)N2CCCC(C)C2)cc1 (stereo not given)	none (no result: Cycloheximide cs, Shiga inhibitor)
COc1ccc(N2C(=O)C(CC(=O)Nc3ccccc3)N(CCC3=CCCCC3)C2=O)cc1 (stereo not given)	none (no result: Cycloheximide cs, Shiga inhibitor)
CCC1CN(C(=O)Nc2ccc(Br)cc2F)c2ccccc2S1 (stereo not given)	none (no result: Cycloheximide cs, Shiga inhibitor)
COc1ccc(C(C)=O)cc1COC(=O)Cc1cc(OC)c(OC)c(OC)c1	Sm TGR inh 11.2µM
CCc1c(C)sc(NC(=O)c2cccs2)c1C#N	Cycloheximide cs 53, Shiga inhibitor 77
COc1cccc(-c2nc(CS(=O)(=O)CC(=O)NCCc3ccc(Cl)cc3)c(C)o2)c1	none (no result: Cycloheximide cs, Shiga inhibitor)

Screening data (PubChem)
